Assay results published in ChEMBL document CHEMBL3988442, “University of Dundee, Small-Polar-MMV Screening Library” (2021).
Screen size: about 68,000 compounds; about 25 (0.04%) showed an effect of 50% or more. The list comes from a sample in which strong results are over-represented; it also holds similar structures and randomly drawn compounds.

target: T1, Methionyl-tRNA synthetase, putative (Leishmania donovani (strain BPK282A1)) (UniProt E9BF75); test: Leishmania donovani Methionine tRNA synthetase (LdMetRS):v6. Primary screen assay; type: functional; design: conc 80 nM, time 150 minutes
T1 sequence (whole entry): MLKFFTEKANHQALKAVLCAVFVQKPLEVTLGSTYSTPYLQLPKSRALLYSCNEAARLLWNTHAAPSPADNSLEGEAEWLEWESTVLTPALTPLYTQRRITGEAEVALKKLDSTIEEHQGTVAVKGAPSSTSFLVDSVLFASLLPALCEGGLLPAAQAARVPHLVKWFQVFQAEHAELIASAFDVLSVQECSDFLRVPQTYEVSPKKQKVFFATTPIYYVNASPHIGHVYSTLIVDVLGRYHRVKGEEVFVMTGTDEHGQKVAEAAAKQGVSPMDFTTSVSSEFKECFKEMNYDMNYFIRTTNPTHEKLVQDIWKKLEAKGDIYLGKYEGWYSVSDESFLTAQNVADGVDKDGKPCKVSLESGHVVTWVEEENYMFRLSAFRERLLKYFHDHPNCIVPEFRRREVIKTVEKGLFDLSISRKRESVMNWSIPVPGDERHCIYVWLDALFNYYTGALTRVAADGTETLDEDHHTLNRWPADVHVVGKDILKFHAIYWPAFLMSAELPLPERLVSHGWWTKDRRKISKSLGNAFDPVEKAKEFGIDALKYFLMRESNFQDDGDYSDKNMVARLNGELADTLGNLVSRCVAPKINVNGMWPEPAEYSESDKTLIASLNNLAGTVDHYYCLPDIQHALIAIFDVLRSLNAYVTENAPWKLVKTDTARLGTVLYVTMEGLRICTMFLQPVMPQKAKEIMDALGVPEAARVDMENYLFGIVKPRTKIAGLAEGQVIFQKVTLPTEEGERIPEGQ

**Q.** With `O=C(NCC1CC1)[C@H]1CC[C@@H]2[C@@H](CCN2Cc2ccoc2)O1` as the compound, how does the inhibition read?
**A.** The inhibition was 10.8%.

**Q.** With `COc1cccc(NC(=O)N2CC[C@@H]3CN(C)S(=O)(=O)[C@@H]3CC2)c1` as the compound, how does the inhibition read?
**A.** The inhibition was -1.1%.

**Q.** With `Cc1noc([C@@H]2C[C@H]3OCC[C@H]3N(Cc3sccc3C)C2)n1` as the compound, how does the inhibition read?
**A.** The inhibition was 10.5%.

**Q.** How did the inhibition turn out when `COCc1cc(N2CCc3onc(-c4cccc(OC)c4)c3C2)ncn1` was run?
**A.** The inhibition was 12.5%.

**Q.** With `CO[C@H]1CN(Cc2ccccc2F)[C@@H]2CCCO[C@H]12` as the compound, how does the inhibition read?
**A.** Its inhibition is 10.8%.

**Q.** How did the inhibition turn out when `O=C(c1ccsc1)N1C[C@H](N2CCOCC2)[C@@H]2OCCC[C@@H]21` was run?
**A.** Its inhibition is 13.9%.

**Q.** `CCc1c(C(=O)N2C[C@H]3CC[C@@H]2CN(c2cnccn2)C3)csc1C` was tested. Which inhibition did it give?
**A.** The inhibition was 13.4%.

**Q.** `CCS(=O)(=O)NC[C@]12COC[C@H]1CN(Cc1ccsc1)C2` was tested. Which inhibition did it give?
**A.** The inhibition was 7.3%.

**Q.** How did the inhibition turn out when `c1ccc(N(CCn2cncn2)CC2CC2)cc1` was run?
**A.** Its inhibition is 11%.

**Q.** How did the inhibition turn out when `CN(C)S(=O)(=O)N1CC[C@]2(O)CCN(Cc3cccc(F)c3)C[C@@H]2C1` was run?
**A.** Its inhibition is 12.9%.

**Q.** How did the inhibition turn out when `COC(=O)CCNC(=O)c1cccc(C(=O)N(C)c2ccccc2)c1` was run?
**A.** Its inhibition is 31.7%.

**Q.** `CCc1[nH]c2c(CNc3cncc(C(=O)N(C)C)n3)cc(C)cc2c1C` was tested. Which inhibition did it give?
**A.** Its inhibition is 32.3%.

**Q.** `Cc1nnc([C@H]2C[C@H]3CN(C(=O)Cc4ccc(F)cc4)CC[C@@H]3O2)o1` was tested. Which inhibition did it give?
**A.** The inhibition was 18.5%.

**Q.** How did the inhibition turn out when `Cc1ncsc1CCN(C)C(=O)c1ccc(Cn2cnnn2)cc1` was run?
**A.** The inhibition was 16.8%.

**Q.** How did the inhibition turn out when `Cc1nc(C)n(CC2CCCN2Cc2nc(N)c3ccccc3n2)n1` (stereo not drawn) was run?
**A.** Its inhibition is 11.2%.

**Q.** Which inhibition does the source give for `COc1ccc(CN2CCO[C@H]3[C@H](OCCN4CCCC4)CC[C@@H]32)cc1` here?
**A.** Its inhibition is 6.3%.

**Q.** `Cc1cc(C)n(-c2nc(NCCCO)c3c4c(sc3n2)CCCC4)n1` was tested. Which inhibition did it give?
**A.** The inhibition was 59.5%.

**Q.** How did the inhibition turn out when `CCCN1C[C@H]2CC[C@@H]1CN(C(=O)c1ccc(N(C)CCO)cc1)C2` was run?
**A.** Its inhibition is 12.9%.

**Q.** For `CC(=O)N1[C@H](Cn2cncn2)C[C@@H]2CN(Cc3ccncc3)CC[C@@H]21`, which inhibition is on record?
**A.** The inhibition was 5.54%.

**Q.** Which inhibition does the source give for `c1cc2c(cc1CN1CC[C@H]3[C@H]1CCN3CC1CC1)OCO2` here?
**A.** The inhibition was 5%.

**Q.** With `C1CC(CN2C[C@H]3CC[C@@H]2CN(Cc2nnc(C4CC4)o2)C3)C1` as the compound, how does the inhibition read?
**A.** Its inhibition is 9.96%.

**Q.** How did the inhibition turn out when `O=C1[C@H]2CC[C@H](CN(C3CCOCC3)C2)N1Cc1cscn1` was run?
**A.** Its inhibition is 8.93%.

**Q.** For `Cc1cccc2nc(C(=O)N3CCCC[C@]4(C)NC(=O)CC[C@H]34)cn12`, which inhibition is on record?
**A.** Its inhibition is 13.5%.

**Q.** With `Cc1ccnc(NCCNC(=O)CCNC(=O)c2ccccc2F)c1` as the compound, how does the inhibition read?
**A.** Its inhibition is 34.8%.

**Q.** How did the inhibition turn out when `Cc1cnn(CCNCc2ccccc2F)c1` was run?
**A.** The inhibition was 13%.

**Q.** Which inhibition does the source give for `O=C(c1ccc[nH]1)N1C[C@H](OCc2cccnc2)[C@H]2COC[C@H]21` here?
**A.** Its inhibition is 16.2%.

**Q.** For `CNc1ccnc(N2C[C@@H]3CC[C@H](C2)N(CCOC)C3=O)n1`, which inhibition is on record?
**A.** The inhibition was -4.82%.

**Q.** With `Cc1nc(COC[C@@H]2CC[C@H]3[C@H](CCN3S(C)(=O)=O)O2)cs1` as the compound, how does the inhibition read?
**A.** Its inhibition is 15.2%.

**Q.** For `CCN1C[C@H]2[C@@H](C1)N(S(=O)(=O)c1ccccc1F)CC[C@H]2OC`, which inhibition is on record?
**A.** Its inhibition is 18.4%.

**Q.** With `N#Cc1cccc(CN2C[C@H](OCC3CCOCC3)[C@H]3COC[C@H]32)c1` as the compound, how does the inhibition read?
**A.** The inhibition was 14.8%.

**Q.** With `CC(=O)N1CCN(c2ccc3ccc(C(=O)NC4CCCC4)cn23)CC1` as the compound, how does the inhibition read?
**A.** Its inhibition is 52.9%.

**Q.** `CS(=O)(=O)N1C[C@@H]2COC[C@]2(C(=O)NCCc2cccs2)C1` was tested. Which inhibition did it give?
**A.** The inhibition was 3.36%.

**Q.** With `CCCSCC(=O)N1C[C@@H]2CC[C@H](C1)N(Cc1ccccn1)C2=O` as the compound, how does the inhibition read?
**A.** The inhibition was -1.42%.

**Q.** Which inhibition does the source give for `Cc1ccc(CN2CC[C@H]3CO[C@H](CN(C)C)[C@H]3C2)o1` here?
**A.** Its inhibition is 15.1%.

**Q.** `CC(C)c1nc(N2CCC(N3CCCCCC3)CC2)c2cnn(C)c2n1` was tested. Which inhibition did it give?
**A.** The inhibition was 56.4%.

**Q.** For `CNC(=O)N1C[C@H]2C[C@H](C(=O)NCc3cccnc3)[C@@H](C1)O2`, which inhibition is on record?
**A.** Its inhibition is 9.15%.

**Q.** With `CN(CC1CC1)c1ccc2ccc(C(=O)NCCc3ccccc3)cn12` as the compound, how does the inhibition read?
**A.** The inhibition was 51%.

**Q.** `O=C(NC1CC1)[C@H]1C[C@@H]2CCN(Cc3ccc4c(c3)OCO4)C[C@@H]2O1` was tested. Which inhibition did it give?
**A.** The inhibition was 1.31%.

**Q.** How did the inhibition turn out when `O=C(NC1CC1)[C@@H]1CCO[C@@H]2CCN(CC3CCC3)C[C@H]21` was run?
**A.** Its inhibition is 16.2%.

**Q.** With `Cc1nc(CN2C(=O)C[C@@H]3[C@@H]2CCN3S(=O)(=O)C2CC2)cs1` as the compound, how does the inhibition read?
**A.** The inhibition was 11.7%.

**Q.** Which inhibition does the source give for `O=C1N(Cc2ccccc2)C[C@H]2CN(Cc3ccccc3Cl)CCN12` here?
**A.** The inhibition was 12.1%.

**Q.** With `CNC(=O)CC1COCCN1C(=O)C1(c2ccc(Cl)cc2)CCC1` (stereo not drawn) as the compound, how does the inhibition read?
**A.** The inhibition was 7.45%.

**Q.** With `CC(C)NC(=O)[C@H]1C[C@@H]2[C@@H](C1)OCCN2Cc1ccsc1` as the compound, how does the inhibition read?
**A.** The inhibition was 10.1%.

**Q.** How did the inhibition turn out when `CC(C)Cc1ncc(CNc2cnccc2CO)s1` was run?
**A.** Its inhibition is 121%.

**Q.** `COc1cc(CN2CCCC[C@]3(C)NC(=O)CC[C@H]23)ccc1F` was tested. Which inhibition did it give?
**A.** Its inhibition is 14.2%.

**Q.** `O=C(c1cc(F)cc(Cl)c1)N1CCN(CCO)[C@@H]2CS(=O)(=O)C[C@@H]21` was tested. Which inhibition did it give?
**A.** Its inhibition is 3.31%.

**Q.** Which inhibition does the source give for `CN(C)C(=O)[C@@H]1CCO[C@@H]2CCN(CCOCc3ccccc3)C[C@H]21` here?
**A.** The inhibition was 1.54%.

**Q.** Which inhibition does the source give for `Cc1cccnc1NC(=O)NCc1ccc(N2CCNC(=O)C2)cc1` here?
**A.** Its inhibition is 50.6%.

**Q.** With `O=C(N1CCOCC(O)C1)C1(c2ccc(Cl)cc2)CCC1` (stereo not drawn) as the compound, how does the inhibition read?
**A.** Its inhibition is 123%.

**Q.** Which inhibition does the source give for `O=C(N1CCCC(n2cncn2)C1)C1(c2ccc(Cl)cc2)CCC1` (stereo not drawn) here?
**A.** The inhibition was 15.4%.

**Q.** Which inhibition does the source give for `CNc1cc(-c2ccc(COCCN)cc2)c2cc[nH]c2n1` here?
**A.** Its inhibition is 33.4%.

**Q.** For `Cc1nc(CN2C[C@@H]3CCCO[C@@H]3[C@H](NC(=O)CC3CC3)C2)cs1`, which inhibition is on record?
**A.** Its inhibition is 12.6%.

**Q.** With `CN(C)C(c1ccccn1)[C@H]1CC[C@H](CNC(=O)C2CC2)CC1` (stereo partly drawn) as the compound, how does the inhibition read?
**A.** Its inhibition is 16%.

**Q.** How did the inhibition turn out when `COCCN1C[C@H]2CC[C@@H]1CN(C(=O)CCn1cc(Cl)cn1)C2` was run?
**A.** The inhibition was 9.25%.

**Q.** For `CN(C)CCN1C[C@@H]2CN(S(=O)(=O)c3ccccc3)C[C@@H]2C1=O`, which inhibition is on record?
**A.** The inhibition was 17.1%.

**Q.** With `Cc1cnn(CCNCc2c(C)nn(CCO)c2C)c1` as the compound, how does the inhibition read?
**A.** The inhibition was 105%.

**Q.** Which inhibition does the source give for `Cc1cccc(C(=O)N2C[C@@H]3[C@H](CC(=O)NC(C)C)[C@@H]3C2)n1` here?
**A.** The inhibition was 6.67%.

**Q.** With `CO[C@@H]1CC[C@H]2[C@H]1OCCN2S(=O)(=O)c1cn(C)cn1` as the compound, how does the inhibition read?
**A.** The inhibition was 7.3%.

**Q.** `O=C(N[C@@H]1CN(c2ncccn2)[C@@H]2CCCO[C@@H]21)c1cscn1` was tested. Which inhibition did it give?
**A.** The inhibition was 13.6%.

**Q.** Which inhibition does the source give for `CCN1C[C@H]2C3(CCN(C(C)=O)CC3)CC[C@@]2(C(=O)N(C)C)C1` here?
**A.** Its inhibition is 1.68%.

**Q.** `CCS(=O)(=O)N1C[C@H]2CCC[C@@]2(COc2ccccn2)C1` was tested. Which inhibition did it give?
**A.** The inhibition was 12.9%.

**Q.** How did the inhibition turn out when `Cc1nc(C)n(CC2CCCN2Cc2nc(C)c3ccccc3n2)n1` (stereo not drawn) was run?
**A.** Its inhibition is 57%.

**Q.** For `CC(C)CCNc1nnc(C(C)C)s1`, which inhibition is on record?
**A.** Its inhibition is 80.1%.

**Q.** For `c1ccc(CN2CC[C@@H]3O[C@@H](COCC4CCOCC4)CC[C@@H]32)nc1`, which inhibition is on record?
**A.** Its inhibition is 10.1%.

**Q.** For `CCCC(C)NC(=O)c1ccc(-c2ccco2)[nH]c1=O` (stereo not drawn), which inhibition is on record?
**A.** The inhibition was 9.58%.

**Q.** How did the inhibition turn out when `O=C1NC[C@]2(CC[C@@H](C(=O)N3CCC(O)CC3)CC2)Oc2ccccc21` was run?
**A.** Its inhibition is 17.4%.

**Q.** `O=C(N[C@@H]1CN(Cc2cccs2)[C@@H]2CCCO[C@@H]21)c1cscn1` was tested. Which inhibition did it give?
**A.** The inhibition was 11.8%.

**Q.** For `COc1cc(N2CC[C@@H]3O[C@@H](C(=O)NCCN(C)C)C[C@@H]32)ncn1`, which inhibition is on record?
**A.** Its inhibition is 4.66%.
